From PubChem
TGFb SMAD3 inh = TGF-b pathway inhibition | HepG2 CAGA-GFP TGF-b/SMAD3 reporter, GFP fluorescence, 18 h; TGF-beta stimulated, 500 pg/mL final | Potency, µM (titrated, usually from 46.1 µM), for the others: at the highest dose activity, negative = inhibition, hits mostly inhibitors | 410,000 tested, 1.2% active; also: % is scaled to controls: 0 for no effect and ±100 for the full control effect; nearly all actives have a fitted effect of over 65% in size
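TGF-beta reporter screen: HEPG2 CAGA-GFP, 1% FBS, 500 pg/mL TGF-beta final, 18 h; per-cell GFP summed per well; curves fitted and categorized by class.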
HepG2 tox = kills HepG2 cells in TGF-b inhibitor counter-screen | 410,000 tested, 0.76% active | Potency, µM (top dose mostly 46.1 µM), for the others: at the top dose activity change, negative = cytotoxicity, usual class: cytotoxic | HepG2 CAGA-GFP viability, ATP luminescence, 18 h
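CellTiter-Glo luminescence gave cytotoxicity after 18 hours at 37 degrees C. The cells were HepG2 CAGA-GFP in 1% FBS DMEM, stimulated with 500 pg/mL TGF-beta after compound addition. %Activity was normalised to no-cell wells (complete cell-killing) and DMSO (no toxicity), and curves were fitted and classified.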
KB-3-1 cytotox = KB-3-1 parental cell cytotoxicity | Potency, µM (series often up to 46.1 µM), hits mostly cytotoxic | KB-3-1 viability, CellTiter-Glo ATP luminescence, 72 h | 400,000 tested, 1.4% active; also: % is scaled to controls: 0 for no effect and ±100 for the full control effect; nearly all actives have a fitted effect of over 60% in size
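KB-3-1 cells, DMEM (no phenol red) + 10% FBS; compound by pin transfer, 72 h, 37 °C. Readout: CellTiter-Glo luminescence after 10 min. Data normalized, curve-fitted.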
ATXN2 expr inh = ATXN2 expression inhibition | HEK-293 ATXN2-luciferase reporter, luminescence, 24 h | Potency, µM (doses to about 57 µM), inactives show top-dose activity change, negative = inhibition, usual class: inhibitors | 360,000 tested, 0.72% active | AID 1745845; also: % is scaled to controls: 0 for no effect and ±100 for the full control effect; nearly all actives have a fitted effect of over 55% in size
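qHTS (up to 57 uM final) was run with 24 h compound exposure of reporter cells at 37 °C. Each well was multiplexed: SteadyGlo luminescence measured ATXN2-luciferase expression after a fluorogenic Gly-Phe-AFC viability readout (25 uM final).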
KB-V1 cytotox = KB-V1 MDR subline cytotoxicity; KB-V1 MDR cells viability, CellTiter-Glo, 72 h; Potency, µM (titrated, usually from 46.1 µM), actives largely listed as cytotoxic; 400,000 tested, 3.4% active; also: % is scaled to controls: 0 for no effect and ±100 for the full control effect; nearly all actives have a fitted effect of over 60% in size
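Potencies derive from concentration-effect curves fitted to normalized luminescence (CellTiter-Glo) of KB-V1 cells treated for 72 h at 37 degrees C in phenol-red-free DMEM containing 10% FBS.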
S2 tox = reduces viability in counter-screen for ATXN expression inhibitors. S2 cells (HEK-293 line with an ATXN2-luciferase reporter) viability, CellTiter-Fluor protease fluorescence, 24 h. Potency, µM (titrated, usually from 56.7 µM), most hits filed as cytotoxic. 400,000 tested, 0.49% active. AID 651635; also: nearly all actives have a fitted effect of over 40% in size
Active calls of the source: *; i = inactive; ? = inconclusive; nt = no result given; [ ] = remark or other dose. Hits are enriched below; roughly 5.9% of the tested compounds scored in any of these assays. Calls follow the shape of the dose curve; as a rule, active = well fitted curve in the direction sought with a large enough effect; inconclusive = small, poorly fitted or top-dose-only effect, or another doubt; inactive = no such curve, though single readings can be large; an effect the other way counts as inactive or inconclusive. Potency is read from the fitted curve at half-maximal effect.

SMILES	TGFb SMAD3 inh	HepG2 tox	KB-3-1 cytotox	ATXN2 expr inh	KB-V1 cytotox	S2 tox
CCC(=O)N1CCc2cc(Br)cc(S(=O)(=O)CCC(=O)N(C)c3cccc(C)c3)c21	-26%	-20%	nt	nt	nt	nt
O=C(c1cc(COc2ccc(F)cc2Cl)on1)N1CCC(c2ccncc2)CC1	?	-4%	i	-6%	4.1µM*	i
CC(C)c1nn2c(=O)cc(COC(=O)c3ccccc3NC(=O)COc3ccccc3)nc2s1	2%	3%	nt	nt	nt	nt
Cc1cc(C)cc(NC(=O)c2ccc([N+](=O)[O-])o2)c1	11µM*	13µM*	?	?	13µM*	?
COC(=O)c1scc(-c2ccc(C)cc2)c1S(=O)(=O)Nc1cccc(C(F)(F)F)c1	?	-33%	i	-5%	i	i
CC(C)c1ccc(NC(=S)NCc2cccs2)cc1	-24%	-22%	i	47%	23µM*	i
O=C(NCc1ccc(F)cc1)c1ccc(CS(=O)(=O)c2ccc(Br)cc2)o1	?	-2%	i	nt	13µM*	nt
COc1cccc(OC)c1C(=O)NNC(=O)c1cccc(COc2ccc3c(c2)CCC3)c1	-2%	-25%	i	5.6µM*	?	i
O=C(Nc1ccc(S(=O)(=O)N2CCOCC2)cc1)c1cc(-c2cc(Cl)ccc2O)n[nH]1	?	-127%	12µM*	nt	?	?
O=C(c1ccc2c(c1)OCCO2)N(Cc1cccnc1)c1nc2ccc(F)cc2s1	-4%	-21%	nt	nt	nt	nt
COc1ccc(OC)c(CC2C(=O)Nc3ccc(Br)cc32)c1 (stereo not drawn)	?	-53%	nt	nt	nt	nt
Cc1ccc2c(c1)C=CC(C#N)N2C(=O)c1ccccc1 (stereo not drawn)	-20%	-18%	4.6µM*	-36%[11.3 µM]	9.2µM*	i
CCCn1c(=O)c2ccccc2n2c(SCC(=O)N3CCc4ccccc4C3)nnc12	14%	11%	i	3%	2.9µM*	i
COc1ccc(NC(=O)c2nc(SC)ncc2Cl)cc1	4%	-18%	i	-6%	i	i
CC(=O)C1=C(C)OC(N)=C(C#N)C1c1cccc([N+](=O)[O-])c1 (stereo not drawn)	4%	-1%	i	-16%	i	i
COc1ccc(C(=O)NC2CCN(CC(=O)NCc3ccccc3F)CC2)cc1	-1%	-3%	i	2%	i	i
NC(=O)CC(NC(=O)c1ccccc1)c1ccc(N2CCC(N3CCCC3)CC2)c([N+](=O)[O-])c1 (stereo not drawn)	1%	-2%	i	4%	i	i
Nc1ccn(Cc2cccc(F)c2)n1	14%	10%	i	nt	i	i
c1ccc(C2=NN(c3ccccc3)CC2)cc1	-21%	-1%	i	nt	i	nt
O=[N+]([O-])c1ccc(/C=N/Nc2nc(N3CCCC3)nc(N3CCCC3)n2)o1	?	-49%	i	-11%	21µM*	?
Cc1ccc(S(=O)(=O)c2cc3c(=O)n4ccccc4nc3n(Cc3ccco3)c2=N)cc1	2%	-21%	i	-7%	8.2µM*	nt
COc1cc(/C=N/n2nnnc2Nc2ccccc2)cc(OC)c1OC	-4%	-3%	i	5%	2.6µM*	i
CC(=O)N1CCC[C@H]1C(=O)N1CCc2c(cnc(C)c2CNC(=O)/C=C/c2cccs2)C1	nt	nt	nt	nt	nt	i
CCOc1ccccc1CNC(=O)c1cnc2sc(N3CCOCC3)nn2c1=O	-15%	-1%	nt	nt	nt	nt
CCNC(=S)Nc1cc(OCC)c(NC(=O)c2cccs2)cc1OCC	-7%	1%	i	2%	i	i
SMILES	TGFb SMAD3 inh	HepG2 tox	KB-3-1 cytotox	ATXN2 expr inh	KB-V1 cytotox	S2 tox
Cc1ccnc(NC(=O)c2cccc(OC(F)F)c2)n1	-1%	-16%	i	53%	i	i
CCCOc1ccccc1C(=O)N1CCCCC1CCN1CCCCC1 (stereo not drawn)	4%	5%	nt	nt	nt	nt
CCCCC(=O)Nc1cccc(NC(=O)c2ccccc2Br)c1	6%	0%	i	-10%	5.2µM*	i
Cc1c(-c2ccccc2)nc2ccccc2c1C(=O)NCc1cccs1	4%	0%	i	-7%	12µM*	i
CCOc1cccc2sc(N(CCCN(C)C)C(=O)c3ccc(S(=O)(=O)N(C)Cc4ccccc4)cc3)nc12	?	-84%	i	?	i	nt
CCc1ccccc1NC(=O)c1oc(=O)c2ccccc2c1-c1ccccc1	-20%	-26%	i	7%	?	i
COc1ccc(CCNC(=O)CN(c2cc(C(F)(F)F)ccc2Cl)S(C)(=O)=O)cc1	0%	-27%	i	3%	i	i
CC(C)(C)n1nnnc1CN(Cc1ccc(F)cc1)Cc1ccco1	0%	-4%	?	-24%	21µM*	i
Cc1ccc(S(=O)(=O)NC(=O)NCc2ccco2)cc1	-2%	-14%	?	10%	i	i
CCOC(=O)c1[nH]c2ccc(F)cc2c1NC(=O)C(C)N1CCc2cc(OC)c(OC)cc2C1 (stereo not drawn)	-20%	-8%	16µM*	-21%	?	?
Cc1c(C(=O)NCc2cccnc2)oc2ccccc12	-13%	-9%	i	4%	16µM*	i
COc1ccc(S(=O)(=O)N2C3CCC2CC(NC(=O)NC2CCCCC2)C3)cc1 (stereo not drawn)	-12%	-10%	i	0%	16µM*	i
COc1ccccc1-c1cc(C(=O)NC(C)c2ccccc2)no1 (stereo not drawn)	-9%	-17%	i	3%	21µM*	i
N#Cc1ccsc1NC(=O)CN(Cc1ccccc1)Cc1ccccc1	?	-7%	?	-5%	10µM*	i
COC(=O)c1c(NC(=O)CSc2nnnn2-c2ccccc2)sc2c1CCC(C(C)(C)C)C2 (stereo not drawn)	-7%	0%	i	10%	15µM*	i
Cc1cc(C(=O)COc2cccc3cccnc23)c(C)n1C	11%	-8%	i	41%	16µM*	i
